In PubChem BioAssay (Tox21):
Records with an inconclusive call do not appear. Active and inactive are the calls of the source. Unless noted, calls come from the whole dose curve; as a rule, active = well fitted curve in the direction sought with a large enough effect in the repeat runs; inconclusive = weak or mixed curves; inactive = no such curve, though single readings can be large; an effect the other way counts as inactive or inconclusive.

Legend:
[1] = qHTS assay for small molecule agonists of the p53 signaling pathway (AID 651631; calls by dose curve; note: nearly all actives have a fitted effect of over 15% in size)
Summary of the method: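 Fluorescence intensity from cleaved LiveBLAzer B/G substrate (2 h, room temperature) served as the signal. Beforehand, HCT-116 reporter cells bearing p53 response elements were treated 16 h at 37 °C with DMSO-dissolved compounds.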

[2] = qHTS assay for small molecules that induce genotoxicity in human embryonic kidney cells expressing luciferase-tagged ATAD5 (AID 651632); note: nearly all actives have a fitted effect of over 15% in size
Summary of the method: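 HEK293T cells carrying a luciferase reporter tagged to ATAD5 were exposed to compound or DMSO vehicle for 16 hr at 37C, 5% CO2. Amplite was added, and after 30 min at room temperature luciferase activity was read as a marker of ATAD5 induction.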

[3] = qHTS assay for small molecule agonists of the p53 signaling pathway - cell viability (AID 651633; calls by dose curve;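 note: p53RE-bla HCT reporter cells with a stable beta-lactamase p53 reporter; series mostly up to about 83 µM; nearly all actives have a fitted effect of over 30% in size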)
Summary of the method: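 Viability counter-read: CellTiter-Glo luminescence (30 min, room temperature) in the same p53RE-bla plates. These plates had been exposed to compounds for 16 h at 37 C.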

[4] = qHTS assay for small molecules that induce genotoxicity in human embryonic kidney cells expressing luciferase-tagged ATAD5 - cell viability (AID 651634; calls by dose curve; note: nearly all actives have a fitted effect of over 25% in size)
Summary of the method: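 HEK293T cells expressing luciferase-tagged ATAD5 were exposed to compound or DMSO for 15.5 hr at 37C, 5% CO2. Viability was then read as live-cell protease activity by CellTiter-Fluor fluorescence after 30 min at 37C.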

[5] = qHTS assay for small molecule disruptors of the mitochondrial membrane potential - cell viability (AID 720634; calls by dose curve;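 note: human HepG2 liver cancer cells; series mostly up to about 83 µM; nearly all actives have a fitted effect of over 20% in size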)
Summary of the method: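 HepG2 cells seeded overnight at 37 C, then exposed to compound or DMSO for 1 hr at 37 C, 5% CO2. m-MPI dye added, then CellTiter-Glo for 30 min at room temperature; viability read as ATP luminescence.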

[6] = qHTS assay to test for compound auto fluorescence at 590 nm (red) in HepG2 cells (AID 720674)
Summary of the method: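 Red autofluorescence (Ex/Em 540/590 nm, Rose Bengal sodium equivalents) was measured in HepG2 cells, 2,000 per well in MEM plus 10% FBS, plated overnight at 37 C. Readings were taken 1 hr after adding 23 nL compound or DMSO, at 37 C and 5% CO2.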

[7] = qHTS assay to test for compound auto fluorescence at 535 nm (green) in HepG2 cells (AID 720675)
[8] = qHTS assay to test for compound auto fluorescence at 460 nm (blue) in HEK293 cells (AID 720678)
Summary of the method: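 After cell attachment (4-5 hr, 37C), compounds were pinned onto HEK293 monolayers in 10% dialyzed FBS medium. The blue channel (405/460 nm) was read following overnight culture. Equivalency was calculated against triamterene.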

[9] = qHTS assay to test for compound auto fluorescence at 590 nm (red) in HEK293 cells (AID 720679)
Summary of the method: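 Plates of HEK293 cells (10% dialyzed FBS) are treated with 23 nL compound or DMSO vehicle after a 4-5 hr attachment period, incubated overnight at 37C, and read for red fluorescence at 540/590nm.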

[10] = qHTS assay to test for compound auto fluorescence at 535 nm (green) in HEK293 cells (AID 720680)
[11] = qHTS assay to test for compound auto fluorescence at 590 nm (red) in HEK293 cell free culture (AID 720683)
Summary of the method: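 Red-channel autofluorescence of compounds in culture medium (DMEM, 10% FBS), no cells, measured at 540/590 nm. Rose Bengal sodium is the reference fluorophore for equivalence.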

[12] = qHTS assay to test for compound auto fluorescence at 590 nm (red) in HepG2 cell free culture (AID 720684)
Summary of the method: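 Steps: dispense MEM/10% FBS medium, no cells; pin compound or DMSO vehicle; read red channel, Ex/Em 540/590 nm. Output given as Rose Bengal sodium equivalents.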

[13] = qHTS assay to test for compound auto fluorescence at 460 nm (blue) in HepG2 cell free culture (AID 720685)
Summary of the method: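 Compound (23 nL) or DMSO pinned into cell-free MEM with 10% FBS; blue fluorescence read at 405/460 nm excitation/emission, expressed as auto-fluorescence equivalency to triamterene.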

[14] = qHTS assay to test for compound auto fluorescence at 535 nm (green) in HepG2 cell free culture (AID 720686)
[15] = qHTS assay to test for compound auto fluorescence at 460 nm (blue) in HepG2 cells (AID 720687)
Summary of the method: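 Blue-channel autofluorescence (Ex/Em 405/460 nm, triamterene-equivalent) was measured after 1 hr compound exposure at 37 C, 5% CO2. Cells were HepG2, plated overnight at 37 C in MEM plus 10% FBS.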

[16] = molecular target: Glucocorticoid receptor (Homo sapiens) (UniProt P04150); assay: qHTS assay to identify small molecule agonists of the glucocorticoid receptor (GR) signaling pathway (AID 720691; active = well fitted activation curve with a large enough effect in the signal ratio in the repeat runs, not every such curve was filed as active; the % refers to the signal ratio)
Chain of Glucocorticoid receptor (Homo sapiens) (P04150 whole entry, looked up): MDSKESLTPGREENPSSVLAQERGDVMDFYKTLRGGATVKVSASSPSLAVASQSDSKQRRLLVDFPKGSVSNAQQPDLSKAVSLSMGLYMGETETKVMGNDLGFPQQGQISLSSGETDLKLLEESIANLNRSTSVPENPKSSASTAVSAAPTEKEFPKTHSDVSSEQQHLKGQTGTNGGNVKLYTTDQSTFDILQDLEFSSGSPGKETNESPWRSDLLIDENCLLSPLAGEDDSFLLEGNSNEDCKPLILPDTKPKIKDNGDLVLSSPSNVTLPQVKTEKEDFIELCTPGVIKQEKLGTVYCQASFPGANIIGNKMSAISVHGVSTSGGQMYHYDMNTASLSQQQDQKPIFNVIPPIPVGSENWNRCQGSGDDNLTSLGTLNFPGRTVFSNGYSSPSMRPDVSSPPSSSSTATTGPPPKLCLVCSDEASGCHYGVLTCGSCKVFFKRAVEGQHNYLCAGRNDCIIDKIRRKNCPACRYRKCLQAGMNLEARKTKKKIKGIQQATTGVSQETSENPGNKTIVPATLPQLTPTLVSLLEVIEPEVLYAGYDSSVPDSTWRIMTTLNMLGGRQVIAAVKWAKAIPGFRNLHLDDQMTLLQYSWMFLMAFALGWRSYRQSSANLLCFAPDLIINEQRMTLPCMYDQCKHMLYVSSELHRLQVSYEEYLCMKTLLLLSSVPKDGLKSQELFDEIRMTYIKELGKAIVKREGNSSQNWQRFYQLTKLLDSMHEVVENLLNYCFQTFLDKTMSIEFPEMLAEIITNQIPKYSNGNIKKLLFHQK
Summary of the method: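 GR-bla HeLa cells (beta-lactamase reporter under glucocorticoid response element) were plated 4 h at 37 C/5% CO2, given compounds in DMSO, and incubated 18 h at 37 C. LiveBLAzer B/G FRET substrate was added for 2 h at room temperature, then fluorescence intensity read.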

[17] = molecular target: Glucocorticoid receptor (Homo sapiens) (UniProt P04150); assay: qHTS assay to identify small molecule antagonists of the glucocorticoid receptor (GR) signaling pathway (AID 720692; active = well fitted inhibition curve with a large enough effect in the signal ratio in the repeat runs, not every such curve was filed as active; the % refers to the signal ratio)
Summary of the method: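 GR-bla HeLa cells (beta-lactamase reporter under glucocorticoid response element) were pre-plated 4 h at 37 C, treated with compounds plus 5 nM dexamethasone (final) for 18 h, then read by LiveBLAzer B/G FRET fluorescence after 2 h.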

[18] = qHTS assay to test for compound auto fluorescence at 460 nm (blue) in HEK293 cell free culture (AID 720681)
Summary of the method: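 Blue fluorescence (Ex 405/Em 460 nm, triamterene-equivalent) was read immediately after pin transfer of compound or DMSO into medium (DMEM, 10% FBS) without cells.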

[19] = qHTS assay to test for compound auto fluorescence at 535 nm (green) in HEK293 cell free culture (AID 720682)
Summary of the method: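 Intrinsic compound fluorescence is measured in culture medium containing 10% FBS, with excitation at 485 nm and detection at 535 nm, referenced to fluorescein.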

[20] = qHTS assay for small molecule disruptors of the mitochondrial membrane potential (AID 720635)
Summary of the method: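 Mitochondrial membrane potential tracked with Mito-MPS dye, red aggregates (ex 540/em 590 nm) against green monomers (ex 490/em 535 nm). Compound treatment 1 hr at 37C, dye 30 min in HepG2.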

Measured: Potency

C=CCOC(=O)C(C)(C)OC(=O)c1cc(-n2c(=O)cc(C(F)(F)F)n(C)c2=O)ccc1Cl
not listed: [18] | [19] | [20]
inactive: all other assays above

COC(=O)C1(O)c2ccccc2-c2ccccc21
not listed: [20]
inactive: all other assays above

O=C(O)C(Cl)(Cl)Br
not listed: [12] | [20]
inactive: all other assays above

C=C(Cl)Cl
not listed: [5]
inactive: all other assays above

CC1(C)CC(=O)CC(C)(C)N1[O]
not listed: [8] | [16] | [17]
inactive: all other assays above

CCC[N+](CCC)(CCC)CCC
not listed: [16] | [17]
inactive: all other assays above

CC(Oc1cccc(Cl)c1)C(=O)O (stereo not drawn)
not listed: [18]
inactive: all other assays above

N#CC(C#N)=C(C#N)C#N
not listed: [4] | [5] | [18] | [20]
inactive: all other assays above

OCC1CO1 (stereo not drawn)
not listed: [3] | [8]
inactive: all other assays above

CC(Cl)C(=O)O (stereo not drawn)
not listed: [4] | [16] | [17] | [20]
inactive: all other assays above

CC(C)c1ccc(OP(=O)(Oc2ccc(C(C)C)cc2)Oc2ccc(C(C)C)cc2)cc1
not listed: [3] | [5] | [8] | [17] | [20]
inactive: all other assays above

O=C1CC[C@@]2(O)[C@H]3Cc4ccc(O)c5c4[C@@]2(CCN3CC2CC2)[C@H]1O5
not listed: [3] | [5] | [19] | [20]
inactive: all other assays above

CCCCCCCCP(=O)(O)O
not listed: [4]
inactive: all other assays above

CC(C)(C)NCC(O)c1ccccc1Cl (stereo not drawn)
not listed: [5] | [20]
inactive: all other assays above

SCc1ccccc1
not listed: [5] | [12] | [17] | [18] | [20]
inactive: all other assays above

Cc1nnc(-c2ccccc2)c(=O)n1N
not listed: [3] | [4]
inactive: all other assays above
